Screens deposited in PubChem BioAssay by several laboratories.
Bcl-xL primary = blocks human Bcl-xL binding to Bim BH3 peptide; AID 2129; inhibition, % at 10.9 µM; 320,000 compounds, 0.7% hits; Q07817; GST-Bcl-xL / FITC-Bim BH3 peptide fluorescence polarization;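 active = inhibition above the mean of all tested compounds plus 3 SD, cutoff set per campaign, cut at about 30% in these data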;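 note: 0% = DMSO wells and 100% = unlabeled Bim-BH3 peptide competitor; inhibitors lower millipolarization by displacing the labeled peptide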
Target sequence (Q07817 whole entry, looked up): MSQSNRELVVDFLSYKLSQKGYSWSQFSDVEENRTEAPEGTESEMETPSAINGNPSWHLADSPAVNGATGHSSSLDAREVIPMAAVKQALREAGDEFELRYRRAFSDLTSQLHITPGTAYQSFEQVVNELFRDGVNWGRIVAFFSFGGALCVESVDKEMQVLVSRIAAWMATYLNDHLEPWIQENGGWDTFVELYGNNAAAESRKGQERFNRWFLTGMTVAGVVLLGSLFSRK
GLD-1 RNA inh = GLD-1-TGE RNA interaction inhibition (C. elegans); Q17339; purified GLD-1 + fluorescein TGE RNA, fluorescence polarization; inhibition, % at 5.96 µM; 320,000 compounds, 0.44% hits; AID 2280;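 active = percent inhibition above a per-plate cutoff, the plate mean of test compounds plus 3 SD, cut at about 30% in these data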;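 note: 0% = DMSO wells with GLD-1 and probe and 100% = wells lacking GLD-1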
Mcl1 Noxa PPI = Mcl-1/Noxa interaction inhibition. 220,000 compounds, 1.5% hits. Q07820. TR-FRET Mcl-1/Noxa peptide binding, 2 h. inhibition, % at 21.7 µM;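 active = compounds that cut the protein-peptide binding signal by more than 50% relative to plate controls in a single-dose test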;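 note: His-tagged Mcl-1 with rhodamine Noxa BH3 peptide and terbium anti-His antibody; 0% = Mcl-1 plus Noxa peptide wells and 100% = peptide-only wells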
Target sequence (Q07820 whole entry, looked up): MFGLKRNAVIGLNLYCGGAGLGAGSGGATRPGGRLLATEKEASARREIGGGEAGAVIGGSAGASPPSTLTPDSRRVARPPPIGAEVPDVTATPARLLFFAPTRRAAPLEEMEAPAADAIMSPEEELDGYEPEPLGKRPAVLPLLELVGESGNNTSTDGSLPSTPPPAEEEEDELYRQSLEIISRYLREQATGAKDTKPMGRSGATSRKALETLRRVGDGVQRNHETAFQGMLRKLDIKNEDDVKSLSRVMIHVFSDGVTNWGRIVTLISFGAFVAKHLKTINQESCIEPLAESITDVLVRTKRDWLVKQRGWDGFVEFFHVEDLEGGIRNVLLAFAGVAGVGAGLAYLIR
Mcl-1 Bim block = disrupts Bim peptide binding to human Mcl-1 | Q07820 | Bead-based flow cytometry, Bim peptide-Mcl-1 binding | inhibition, % at 10 µM | 190,000 compounds, 0.1% hits | AID 1009; in the data active = inhibition above about 40%;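 note: 0% = no compound tracer wells and 100% = peptide blocker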
MCL1 BIM primary = inhibitors of human MCL1 binding to BIM-BH3 peptide; GST-MCL1 / FITC-Bim-BH3 fluorescence polarization; 320,000 compounds, 0.68% hits; inhibition, % at 10.9 µM; AID 2057;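 active = inhibition above the mean inhibition of all tested compounds plus 3 SD, set per campaign, cut at about 40% in these data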;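 note: 0% = DMSO wells and 100% = unlabeled Bim-BH3 peptide control; higher means more loss of mP so more displacement of Bim peptide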
Mcl1 Bid PPI = Mcl-1/Bid interaction inhibition; Q07820; TR-FRET Mcl-1/Bid-Dy647 peptide binding, 1536-well; inhibition, % at 21.7 µM; 220,000 compounds, 0.97% hits;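 active = compounds that cut the binding signal by more than half at the single screening dose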;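 note: His-tagged Mcl-1 with europium anti-His antibody binding Bid BH3 peptide; 0% = Mcl-1 plus peptide wells and 100% = peptide-only wells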
Bcl-xL conf = counter-screen for MCL1 inhibitors: confirmation of human Bcl-xL inhibitors | shares compounds with MCL1 BIM primary | GST-Bcl-xL / FITC-Bim BH3 peptide FP binding | inhibition, % at 10.9 µM | 1,700 compounds, 54% hits;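 active = inhibition above a cutoff equal to the mean inhibition of all tested compounds plus 3 SD, cut at about 30% in these data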;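 note: 0% = DMSO wells and 100% = unlabeled Bim BH3 control peptide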
MCL1 inh confirm = confirmation of human MCL1 and BIM-BH3 interaction inhibitors; shares compounds with MCL1 BIM primary; AID 2168; inhibition, % at 10.9 µM; GST-MCL1 / FITC-Bim-BH3 fluorescence polarization; 1,700 compounds, 61% hits;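 active = inhibition above the average of all tested compounds plus 3 SD, cut at about 40% in these data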;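 note: 0% = DMSO wells and 100% = unlabeled Bim-BH3 control peptide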
The depositor's hits bear a star. Compounds with a hit are over-represented: about 2.3% of the library has one in this group of screens.

For Cc1cc(=O)n(-c2ccc(Cl)cc2)c(=O)[nH]1 the results were Bcl-xL primary 5, GLD-1 RNA inh -10, Mcl1 Noxa PPI 13, Mcl-1 Bim block 0, MCL1 BIM primary 5 and Mcl1 Bid PPI -39.
Screening CC(C)(C)OC(=O)NC(Cc1ccccc1)C(=O)N1CCC(C(=O)NCC(=O)Nc2ccc(F)cc2)CC1 (stereo not given) returned Bcl-xL primary 105*, GLD-1 RNA inh 57*, MCL1 BIM primary 122*, Bcl-xL conf 111* and MCL1 inh confirm 141*.
Screening Nc1ccc(-c2c3ccc(=O)cc-3oc3cc(O)ccc23)cc1C(=O)O returned Bcl-xL primary 106*, GLD-1 RNA inh 64*, MCL1 BIM primary 118*, Bcl-xL conf 104* and MCL1 inh confirm 112*.
Cn1ncc(SCc2ccccc2)c(Cl)c1=O was read as Bcl-xL primary 8, GLD-1 RNA inh -4, Mcl1 Noxa PPI 14, MCL1 BIM primary 7 and Mcl1 Bid PPI -18.
Screening O=C(CN1C(=O)/C(=C/c2ccco2)SC1=S)NC1CCS(=O)(=O)C1 (stereo not given) returned Bcl-xL primary 44*, GLD-1 RNA inh 17, MCL1 BIM primary 64*, Bcl-xL conf 20 and MCL1 inh confirm 31.
Brc1ccc(C2Nc3cccc4cccc(c34)N2)o1 was read as Bcl-xL primary 51*, GLD-1 RNA inh 20, Mcl1 Noxa PPI 65*, Mcl-1 Bim block -1, MCL1 BIM primary 55*, Mcl1 Bid PPI -1, Bcl-xL conf 23 and MCL1 inh confirm 29.
Cc1ccc(CN2CC[C@H]3C=CCc4cccc(c43)C2)cc1 was read as Bcl-xL primary 6, GLD-1 RNA inh 11 and MCL1 BIM primary 5.
O=c1ccc2c(-c3ccccc3)c3ccc(O)cc3oc-2c1 was read as Bcl-xL primary 106*, GLD-1 RNA inh 75*, MCL1 BIM primary 110*, Bcl-xL conf 119* and MCL1 inh confirm 121*.
Screening Cc1ccc(-c2csc3ncn(CC#N)c(=O)c23)cc1C returned Bcl-xL primary 23, GLD-1 RNA inh 4, MCL1 BIM primary 59*, Bcl-xL conf 17 and MCL1 inh confirm 41*.
Screening Oc1ccc(N=C/C=C/c2cccc(Br)c2)cc1-c1nc2ccccc2s1 returned Bcl-xL primary 36*, GLD-1 RNA inh 22, Mcl1 Noxa PPI 62*, Mcl-1 Bim block -2, MCL1 BIM primary 50*, Mcl1 Bid PPI -69, Bcl-xL conf 18 and MCL1 inh confirm 18.
CN1Cc2sc(N)c(C#N)c2CC1(C)C was read as Bcl-xL primary 61*, GLD-1 RNA inh 24, Mcl1 Noxa PPI -2, Mcl-1 Bim block 1, MCL1 BIM primary 59*, Mcl1 Bid PPI -53, Bcl-xL conf 22 and MCL1 inh confirm 13.
For CCN(CC)CCn1c2c(c(SCC(=O)Nc3cc(C)on3)nc1=O)CCCC2 the results were Bcl-xL primary 1, GLD-1 RNA inh 1 and MCL1 BIM primary 4.
For O=c1[nH]c(-[n+]2ccccc2)c(/C=N/NC([S-])=Nc2ccccc2)s1 the results were Bcl-xL primary 164*, GLD-1 RNA inh 143*, Mcl1 Noxa PPI 13, MCL1 BIM primary 183*, Mcl1 Bid PPI -13, Bcl-xL conf 110* and MCL1 inh confirm 127*.
Screening Cc1ccc(CNC(=O)c2cc3c(=O)n4ccccc4nc3n(Cc3ccco3)c2=N)cc1 returned Bcl-xL primary 4, GLD-1 RNA inh 13 and MCL1 BIM primary -3.
For Cc1cccnc1NC(=O)c1ccc(NS(=O)(=O)/C=C/c2ccccc2)cc1 the results were Bcl-xL primary 5, GLD-1 RNA inh 4 and MCL1 BIM primary 2.
For O=C(NNC1=NCCC1)C1CC1 the results were Bcl-xL primary 0, GLD-1 RNA inh 4, Mcl1 Noxa PPI 6, Mcl-1 Bim block -1, MCL1 BIM primary 3 and Mcl1 Bid PPI 0.
Cc1c2ccccc2nc2c(F)c(NC(C)C)c(F)c(F)c12 was read as Bcl-xL primary 122*, GLD-1 RNA inh 119*, Mcl1 Noxa PPI -23, Mcl-1 Bim block -1, MCL1 BIM primary 139*, Mcl1 Bid PPI -38, Bcl-xL conf 131* and MCL1 inh confirm 151*.
Screening O=C(NC1CC1)C1=C[C@@H](c2ccc(Br)cc2)C[C@@H](OCc2ccc(CO)cc2)O1 returned Bcl-xL primary 2, GLD-1 RNA inh -6, Mcl1 Noxa PPI 7, MCL1 BIM primary 7 and Mcl1 Bid PPI -35.
For CCN(CC(=O)Nc1c(F)cccc1F)C(=O)/C=C/c1ccc2ccccc2n1 the results were Bcl-xL primary 32*, GLD-1 RNA inh 0, MCL1 BIM primary 86*, Bcl-xL conf 21 and MCL1 inh confirm 90*.
Screening O=C(c1cccs1)N1CCN(C23CC4CC(CC(C4)C2)C3)CC1 returned Bcl-xL primary 4, GLD-1 RNA inh 7 and MCL1 BIM primary -1.
Cc1cccc(N2C(=O)c3cccc4c(N(C)CCO)ccc(c34)C2=O)c1 was read as Bcl-xL primary 183*, GLD-1 RNA inh 176*, Mcl1 Noxa PPI -86, Mcl-1 Bim block -1, MCL1 BIM primary active, Mcl1 Bid PPI -6, Bcl-xL conf 169* and MCL1 inh confirm active.
Screening Cc1noc(C)c1NC(=O)N(C)C[C@H]1Oc2c(NS(=O)(=O)c3cn(C)cn3)cccc2C(=O)N([C@H](C)CO)C[C@@H]1C returned GLD-1 RNA inh 2.
Screening Cc1ccc(/C=C2\SC(=S)N(/N=C/c3cc([N+](=O)[O-])ccc3O)C2=O)o1 returned Bcl-xL primary 27, GLD-1 RNA inh 4, Mcl1 Noxa PPI 91*, Mcl-1 Bim block 1, MCL1 BIM primary 66*, Mcl1 Bid PPI -21, Bcl-xL conf 31* and MCL1 inh confirm 61*.
For COc1ccc(CNC(=O)C(C#N)c2nc3ccccc3nc2N2CCCC2)cc1 (stereo not given) the results were Bcl-xL primary 46*, GLD-1 RNA inh 2, Mcl1 Noxa PPI -12, Mcl-1 Bim block -2, MCL1 BIM primary 54*, Mcl1 Bid PPI -5, Bcl-xL conf 63* and MCL1 inh confirm 75*.
N#CC12C(N)=NC3(OCCO3)C1(C#N)C1=C(CCC1)NC2c1ccccc1 (stereo not given) was read as Bcl-xL primary 35*, GLD-1 RNA inh 63*, Mcl1 Noxa PPI 5, Mcl-1 Bim block -1, MCL1 BIM primary 64*, Mcl1 Bid PPI -32, Bcl-xL conf 18 and MCL1 inh confirm 24.
`CC(C)CCNC(=O)NC(=O)COc1ncnc2sccc12` gave Bcl-xL primary 5, GLD-1 RNA inh 4, Mcl1 Noxa PPI 16, Mcl-1 Bim block 0, MCL1 BIM primary 5 and Mcl1 Bid PPI -19.
Cc1ccc(S(=O)(=O)NNC(=O)c2ccccc2O)cc1 was read as Bcl-xL primary 16, GLD-1 RNA inh 0, Mcl1 Noxa PPI 30, Mcl-1 Bim block -1, MCL1 BIM primary 44*, Mcl1 Bid PPI -46, Bcl-xL conf 12 and MCL1 inh confirm 29.
